# This is part of a sample that, as a whole, favours compounds with a hit. Of some 79,000 tested, about 15% had one in any assay. A number with no mark means an inactive call. The source made the active and inactive calls. No stated cut-off is given here; in the data, active means growth inhibition above about 70%; inactive means the rest.
# How the values were obtained:
# [1] = NCI Yeast Anticancer Drug Screen. Data for the rad50 strain (AID 155);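 further: 0% = growth of vehicle-only cultures of the same strain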; details: S. cerevisiae rad50 strain growth inhibition, active compounds read high
# Method in brief: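 Genetically altered yeast (DNA repair pathway); compound treatment; growth inhibition vs vehicle ctrl.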
# [2] = NCI Yeast Anticancer Drug Screen. Data for the mec2-1 strain (AID 157); details: S. cerevisiae mec2-1 strain, active compounds read high
# Method in brief: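 mec2-1 yeast strain, carrying an alteration in DNA damage repair or cell cycle control, was exposed to compounds; growth inhibition was measured relative to vehicle-treated controls.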
# [3] = NCI Yeast Anticancer Drug Screen. Data for the sgs1 mgt1 strain (AID 161);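 further: 0% = growth of cultures given vehicle only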; details: S. cerevisiae sgs1 mgt1 strain, active compounds read high
# Method in brief: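 Yeast cells carrying a defined DNA-repair defect were exposed to test compounds. Growth inhibition was measured relative to vehicle-treated controls.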
# [4] = NCI Yeast Anticancer Drug Screen. Data for the cln2 rad14 strain (AID 165);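 further: 0% = growth equal to vehicle treated cultures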; details: S. cerevisiae cln2 rad14 strain, active compounds read high
# Method in brief: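 Yeast carrying cln2 and rad14 alterations (cell cycle control and DNA damage repair) were exposed to compounds. Growth inhibition was measured against vehicle-treated controls.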
# [5] = NCI Yeast Anticancer Drug Screen. Data for the bub3 strain (AID 167); details: S. cerevisiae bub3 mutant strain, active compounds read high
# Method in brief: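 Yeast carrying a defined mutation is treated with each compound, and growth is compared with that of vehicle-exposed cells to give inhibition.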
# [6] = NCI Yeast Anticancer Drug Screen. Data for the mlh1 rad18 strain (AID 175); details: S. cerevisiae mlh1 rad18 strain growth inhibition, active compounds read high
# Method in brief: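 Growth inhibition of the yeast strain was measured after compound exposure and expressed relative to vehicle-treated controls. The strain carries defined defects in DNA damage repair.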
# [7] = at 5.0 µM (retest, dose inferred, filed as 0.5)
# [8] = at 50.0 µM (retest, dose inferred, filed as 5.0)
Structure (SMILES),"growth inhibition [1, 7]","growth inhibition [1, 8]",growth inhibition ([1]; at 50.0 µM),"growth inhibition [2, 7] [%]","growth inhibition [2, 8]",growth inhibition ([2]; at 50.0 µM),"growth inhibition [3, 7] [%]","growth inhibition [3, 8]",growth inhibition ([3]; at 50.0 µM),"growth inhibition [4, 7]","growth inhibition [4, 8]",growth inhibition ([4]; at 50.0 µM),"growth inhibition [5, 7]","growth inhibition [5, 8]",growth inhibition ([5]; at 50.0 µM),"growth inhibition [6, 7]","growth inhibition [6, 8]",growth inhibition ([6]; at 50.0 µM)
CCOC(=O)/C(C#N)=C/c1coc2cc(C)cc(C)c2c1=O,6%,100% (active),70.4% (active),2,97% (active),90.4% (active),-3,98% (active),79.9% (active),-2%,89% (active),89.3% (active),-20%,93% (active),83% (active),15%,98% (active),65.8%
Oc1ccc(C2CCc3ccccc32)cc1 (stereo not given),-6%,98% (active),99.6% (active),-36,98% (active),99.8% (active),-7,98% (active),99.1% (active),-11%,98% (active),99.3% (active),-28%,94% (active),99.5% (active),-7%,98% (active),99.4% (active)
CC(Cl)C(=O)Nc1cc2ccccc2oc1=O (stereo not given),-7%,9%,10.7%,-3,7%,6.15%,6,4%,9.2%,10%,-1%,0.35%,-5%,-2%,2.45%,-21%,-3%,-11.2%
Clc1ccnc2c1ccc1c(Cl)ccnc12,8%,53%,43.6%,-17,2%,26.4%,1,12%,20.7%,5%,-10%,13.9%,-74%,10%,40.6%,3%,15%,45.9%
Nc1ncnc2c1cnn2C1CCCCC1,3%,79% (active),30.2%,-2,46%,58.8%,0,45%,14.9%,-1%,68%,36.3%,-2%,58%,32.7%,1%,75% (active),71.2% (active)
N#CC1(C#N)C(C#N)(C#N)C12CCCCCC2,38%,97% (active),98.9% (active),32,98% (active),99.3% (active),39,99% (active),99.5% (active),13%,95% (active),98.7% (active),39%,83% (active),99% (active),52%,98% (active),99.2% (active)
Cc1cc(O)c(C(=O)/C=C/c2cccnc2)c(=O)[nH]1,-13%,79% (active),68.9%,-3,76% (active),33.7%,-5,92% (active),84.8% (active),9%,70% (active),16.3%,-16%,89% (active),78.8% (active),8%,91% (active),93% (active)
C=CCOC(=O)SC(=S)OCN(C)C,3%,98% (active),99.2% (active),-3,99% (active),99.4% (active),1,99% (active),99.4% (active),4%,99% (active),98.6% (active),-1%,98% (active),99.3% (active),1%,99% (active),99.1% (active)
Nc1cc2c(c[n+](CCCBr)c3ccccc23)c2ccccc12,41%,98% (active),66.8%,23,99% (active),64.6%,58,99% (active),68.2%,46%,98% (active),33.1%,52%,99% (active),46.5%,24%,98% (active),71.1% (active)
CC(C)[C@H](N)C(=O)NCCNC(=O)[C@@H](N)C(C)C,90% (active),99% (active),-24.6%,66,99% (active),-4.9%,62,99% (active),-14.2%,89% (active),99% (active),17.2%,93% (active),100% (active),37.1%,89% (active),99% (active),4.4%
